Measurements as given in PubChem BioAssay (EPA / NIEHS).
Values joined by “and” are separate entries in the source; they are usually repeats but may differ in a detail not shown here. Identical values can stand only once. More than one record can exist for a structure, and the calls need not agree. Active and inactive are the calls of the source. The calls were made as follows: active = hit-call score of the fitted dose curve at least 0.9, where 1 is the maximum; inactive = score below 0.9.

How the values were obtained:
[1] = read-out: Macrophage colony-stimulating factor (MCSF), CSF1 (gene 1435); test: BSK_hDFCGF_MCSF: BioMAP Diversity Plus: hDFCGF Assay for Macrophage colony-stimulating factor (MCSF) Biomarker Activity (AID 2283060); settings: primary human foreskin fibroblasts; actives raise or lower the signal
Summary of the method: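 Human foreskin primary fibroblasts were treated with test chemical for 24 h, and M-CSF was then measured by ELISA. Data were fitted bidirectionally against DMSO as the negative control and activity baseline.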

[2] = BSK_hDFCGF_SRB: Viability Assessment in the BioMAP Diversity Plus: hDFCGF Assay (AID 2283061); settings: primary human foreskin fibroblasts;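 also: cells exposed to compound for 24 h before the read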
Summary of the method: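 Human foreskin primary fibroblasts were treated with compound and assessed 24 h after dosing. Total protein was measured by sulforhodamine B staining (0.1% SRB after 10% TCA fixation, 560 nm read) as a cytotoxicity marker, with bidirectional fitting against DMSO baseline.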

[3] = read-out: TIMP metallopeptidase inhibitor 1 (TIMP1), TIMP1 (gene 7076); test: BSK_hDFCGF_TIMP1: BioMAP Diversity Plus: hDFCGF Assay for TIMP metallopeptidase inhibitor 1 (TIMP1) Biomarker Activity (AID 2283062); settings: primary human foreskin fibroblasts; actives raise or lower the signal
Summary of the method: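 Primary human foreskin fibroblasts in the hDFCGF system were dosed with compound for 24 h, then TIMP-1 was measured by ELISA. Activity was fitted bidirectionally relative to DMSO control; parallel SRB staining assessed cytotoxicity.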

[4] = read-out: Monokine induced gamma interferon (MIG), CXCL9 (gene 4283); test: BSK_hDFCGF_MIG: BioMAP Diversity Plus: hDFCGF Assay for Monokine induced gamma interferon (MIG) Biomarker Activity (AID 2283063); settings: primary human foreskin fibroblasts; actives raise or lower the signal
Summary of the method: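 ELISA read-out of MIG from primary human dermal fibroblasts 24 h post-dosing. Gain or loss of signal fitted bidirectionally, DMSO as baseline.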

[5] = read-out: Matrix Metallopeptidase 1 (MMP1), MMP1 (gene 4312); test: BSK_hDFCGF_MMP1: BioMAP Diversity Plus: hDFCGF Assay for Matrix Metallopeptidase 1 (MMP1) Biomarker Activity (AID 2283064); settings: primary human foreskin fibroblasts; actives raise or lower the signal
Summary of the method: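 Primary human foreskin fibroblasts in the hDFCGF system were dosed with test chemical, and MMP1 was measured by ELISA 24 h later. Values come from bidirectional curve fitting against the DMSO baseline.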

[6] = read-out: Vascular cell adhesion molecule 1 (VCAM1), VCAM1 (gene 7412); test: BSK_hDFCGF_VCAM1: BioMAP Diversity Plus: hDFCGF Assay for Vascular cell adhesion molecule 1 (VCAM1) Biomarker Activity (AID 2283065); settings: primary human foreskin fibroblasts; actives raise or lower the signal;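 as to AC50: VCAM-1 protein level quantified by ELISA after 24 h chemical exposure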
Summary of the method: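 Primary human foreskin fibroblasts (hDFCGF system) were dosed with chemical and VCAM-1 was measured by ELISA 24 h later. Bidirectional curve fitting used DMSO as negative control and activity baseline.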

[7] = read-out: Plasminogen activator inhibitor-1 (PAI1), SERPINE1 (gene 5054); test: BSK_hDFCGF_PAI1: BioMAP Diversity Plus: hDFCGF Assay for Plasminogen activator inhibitor-1 (PAI1) Biomarker Activity (AID 2283066); settings: primary human foreskin fibroblasts; actives raise or lower the signal
Summary of the method: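 Human foreskin fibroblast primary cells, 24 h chemical exposure; PAI-1 measured by ELISA. Bidirectional fitting relative to DMSO; parallel cultures stained with SRB for total protein to flag overt cytotoxicity.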

[8] = read-out: Intercellular Adhesion Molecule 1 (ICAM1), ICAM1 (gene 3383); test: BSK_KF3CT_ICAM1: BioMAP Diversity Plus: KF3CT Assay for Intercellular Adhesion Molecule 1 (ICAM1) Biomarker Activity (AID 2283067); settings: primary human keratinocytes with fibroblasts; actives raise or lower the signal
Summary of the method: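 Human keratinocyte plus foreskin fibroblast primary co-culture was exposed to chemical for 24 h. ICAM-1 was then quantified by ELISA, and the data were fit bidirectionally against DMSO as the negative control and baseline.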

[9] = read-out: Interferon-gamma inducible Protein 10 (IP10), CXCL10 (gene 3627); test: BSK_KF3CT_IP10: BioMAP Diversity Plus: KF3CT Assay for Interferon-gamma inducible Protein 10 (IP10) Biomarker Activity (AID 2283068); settings: primary human keratinocytes with fibroblasts; actives raise or lower the signal
Summary of the method: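 KF3CT co-culture (keratinocytes + foreskin fibroblasts), 24 h compound, IP-10 by ELISA; bidirectional fit vs DMSO baseline.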

[10] = BSK_KF3CT_SRB: Viability Assessment in the BioMAP Diversity Plus: KF3CT Assay (AID 2283069); settings: primary human keratinocytes with fibroblasts
Summary of the method: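 Human primary keratinocyte plus foreskin fibroblast co-culture exposed to chemicals for 24 h. Total protein measured by 0.1% sulforhodamine B staining after 10% TCA fixation, read at 560 nm; bidirectional fitting versus DMSO baseline.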

[11] = read-out: Interleukin-1 alpha (IL1a), IL1A (gene 3552); test: BSK_KF3CT_IL1a: BioMAP Diversity Plus: KF3CT Assay for Interleukin-1 alpha (IL1a) Biomarker Activity (AID 2283070); settings: primary human keratinocytes with fibroblasts; actives raise or lower the signal
Summary of the method: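 Human keratinocyte plus foreskin fibroblast primary co-culture, sampled 24 h after chemical dosing. IL-1a measured by ELISA; responses fitted bidirectionally against DMSO baseline (negative control), so gain or loss of signal both count.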

[12] = read-out: Transforming growth factor beta 1 (TGFb1), TGFB1 (gene 7040); test: BSK_KF3CT_TGFb1: BioMAP Diversity Plus: KF3CT Assay for Transforming growth factor beta 1 (TGFb1) Biomarker Activity (AID 2283072); settings: primary human keratinocytes with fibroblasts; actives raise or lower the signal
Summary of the method: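 Human keratinocyte/foreskin fibroblast co-culture; TGF-b1 measured by ELISA 24 h after dosing, fitted bidirectionally versus DMSO. Cytotoxicity checked in parallel cultures by total protein (SRB staining, 560 nm).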

[13] = read-out: C-C motif chemokine 2 (Homo sapiens) (UniProt P13500); test: BSK_KF3CT_MCP1: BioMAP Diversity Plus: KF3CT Assay for Monocyte Chemoattractant Protein 1 (MCP1/CCL2) Biomarker Activity (AID 2283073); settings: primary human keratinocytes with fibroblasts; actives raise or lower the signal
Summary of the method: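 Human keratinocyte plus foreskin fibroblast primary co-culture exposed to chemical for 24 h. MCP-1 levels measured by ELISA. Bidirectional curve fitting relative to DMSO negative control as baseline.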

[14] = read-out: Matrix Metallopeptidase 9 (MMP9), MMP9 (gene 4318); test: BSK_KF3CT_MMP9: BioMAP Diversity Plus: KF3CT Assay for Matrix Metallopeptidase 9 (MMP9) Biomarker Activity (AID 2283074); settings: primary human keratinocytes with fibroblasts; actives raise or lower the signal;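 as to AC50: MMP9 protein level quantified by ELISA in the co-culture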
Summary of the method: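 Keratinocyte plus foreskin fibroblast human primary skin co-culture was dosed with chemical and MMP-9 was quantified by ELISA 24 h later. Bidirectional curve fitting used DMSO as negative control and activity baseline.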

[15] = read-out: urokinase plasminogen activator (uPA), PLAU (gene 5328); test: BSK_KF3CT_uPA: BioMAP Diversity Plus: KF3CT Assay for urokinase plasminogen activator (uPA) Biomarker Activity (AID 2283075); settings: primary human keratinocytes with fibroblasts; actives raise or lower the signal
Summary of the method: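 Human keratinocyte plus foreskin fibroblast primary co-culture exposed to chemical for 24 h. uPA levels were quantified by ELISA, and activity was fitted bidirectionally against a DMSO negative-control baseline.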

CD40, CD40 (gene 958) = test: BSK_LPS_CD40: BioMAP Diversity Plus: LPS Assay for CD40 Biomarker Activity (AID 2283076); settings: primary human HUVEC with PBMC; actives raise or lower the signal
Summary of the method: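 Primary human umbilical vein endothelial cells co-cultured with peripheral blood mononuclear cells, LPS-stimulated, were dosed with chemical and read 24 h later. CD40 levels were measured by ELISA and fitted bidirectionally against DMSO as negative control and baseline.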

[16] = read-out: E-selectin (Homo sapiens) (UniProt P16581); test: BSK_LPS_Eselectin: BioMAP Diversity Plus: LPS Assay for Eselectin Biomarker Activity (AID 2283077); settings: primary human HUVEC with PBMC; actives raise or lower the signal
Summary of the method: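 Human umbilical vein endothelial cells co-cultured with peripheral blood mononuclear cells under LPS stimulation; E-selectin measured by ELISA 24 h after chemical dosing. Activity fitted bidirectionally against DMSO as negative control and baseline.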

[17] = read-out: Interleukin-8 (IL8), CXCL8 (gene 3576); test: BSK_LPS_IL8: BioMAP Diversity Plus: LPS Assay for Interleukin-8 (IL8) Biomarker Activity (AID 2283078); settings: primary human HUVEC with PBMC; actives raise or lower the signal
Summary of the method: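 Human umbilical vein endothelial cells co-cultured with PBMC were stimulated with LPS; IL-8 levels were measured by ELISA 24 h after chemical dosing. Activity was fitted bidirectionally against DMSO as negative control and baseline.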

[18] = BSK_LPS_SRB: Viability Assessment in the BioMAP Diversity Plus: LPS Assay (AID 2283079); settings: primary human HUVEC with PBMC;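 also: total protein by sulforhodamine B absorbance as a cytotoxicity measure; measured one day after compound addition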
Summary of the method: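 Human umbilical vein endothelial cells co-cultured with PBMC (LPS system) were dosed for 24 h. Total protein was stained with 0.1% sulforhodamine B after 10% TCA fixation, read at 560 nm, and fitted bidirectionally against DMSO baseline.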

[19] = read-out: TIMP metallopeptidase inhibitor 2 (TIMP2), TIMP2 (gene 7077); test: BSK_KF3CT_TIMP2: BioMAP Diversity Plus: KF3CT Assay for TIMP metallopeptidase inhibitor 2 (TIMP2) Biomarker Activity (AID 2283071); settings: primary human keratinocytes with fibroblasts; actives raise or lower the signal
Summary of the method: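 Co-culture of human primary keratinocytes and foreskin fibroblasts, measured 24 h after chemical dosing. TIMP-2 quantified by ELISA and fitted in both directions relative to DMSO. Cytotoxicity checked in parallel cultures by SRB total-protein staining.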

Measured: AC50

Sequence of E-selectin (Homo sapiens) (P16581 whole entry, looked up): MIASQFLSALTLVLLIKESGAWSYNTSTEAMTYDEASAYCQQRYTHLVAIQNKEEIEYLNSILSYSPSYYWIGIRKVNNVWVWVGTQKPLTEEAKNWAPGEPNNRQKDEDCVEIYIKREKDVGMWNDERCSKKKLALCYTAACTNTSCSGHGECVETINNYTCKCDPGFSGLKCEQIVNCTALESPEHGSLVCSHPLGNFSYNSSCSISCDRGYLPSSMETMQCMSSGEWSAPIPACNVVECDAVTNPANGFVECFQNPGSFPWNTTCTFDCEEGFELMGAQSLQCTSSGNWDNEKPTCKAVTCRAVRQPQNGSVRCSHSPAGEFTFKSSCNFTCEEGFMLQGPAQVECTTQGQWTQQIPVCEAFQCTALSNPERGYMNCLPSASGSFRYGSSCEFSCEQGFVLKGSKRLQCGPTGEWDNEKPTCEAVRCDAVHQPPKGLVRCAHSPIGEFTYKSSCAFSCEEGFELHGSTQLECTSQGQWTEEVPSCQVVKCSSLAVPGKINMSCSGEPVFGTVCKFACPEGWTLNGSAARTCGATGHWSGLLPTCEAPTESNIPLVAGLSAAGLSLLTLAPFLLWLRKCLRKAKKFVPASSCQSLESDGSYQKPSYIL

CC1=CC2C3C=CC(C3)C2C1C (stereo not given)
inactive: [1] | [2] | [3] | [4] | [5] | [6] | [7] | [8] | [9] | [10] | [11] | [12] | [13] | [14] | [15] | CD40, CD40 (gene 958) | [16] | [17] | [18]

CCOC(=O)CC(=O)C(F)(F)C(F)(F)F
inactive: [1] | [2] | [3] | [4] | [5] | [6] | [7] | [8] | [9] | [10] | [13] | [14] | [15] | CD40, CD40 (gene 958) | [16] | [17] | [18]

O=C(O)C(F)(F)OC(F)(F)C(F)(F)OC(F)(F)C(F)(F)OC(F)(F)F
inactive: [1] | [2] | [3] | [4] | [5] | [6] | [7] | [8] | [9] | [10] | [13] | [14] | [15] | CD40, CD40 (gene 958) | [16] | [17] | [18]
active: [17] 9.98 µM and 20 µM

CC(C)CCCC(C)CCO (stereo not given)
active: [8] 36.5 µM | [9] 35.6 µM | [10] 34.4 µM | [11] 34.4 µM | [12] 30.1 µM | [13] 33.5 µM | [14] 36.4 µM | [15] 36.1 µM
inactive: [1] | [2] | [3] | [4] | [5] | [6] | [7] | CD40, CD40 (gene 958) | [16] | [17] | [18]

O=S(=O)(O)CCC(F)(F)C(F)(F)C(F)(F)C(F)(F)F
inactive: [1] | [2] | [3] | [4] | [5] | [6] | [7] | [8] | [9] | [10] | [11] | [19] | [13] | [14] | [15] | CD40, CD40 (gene 958) | [16] | [17] | [18]

Cc1ccc(S(=O)(=O)C(I)I)cc1
active: [1] 2.36 µM | [2] 2.63 µM | [3] 1.62 µM | [4] 2.68 µM | [5] 2.22 µM | [6] 0.942 µM | [7] 2.41 µM | [8] 3.07 µM | [9] 7.09 µM | [10] 5.19 µM | [13] 2.71 µM | [14] 5.24 µM | [15] 6.22 µM | CD40, CD40 (gene 958) 2.38 µM | [16] 3.3 µM | [17] 4.27 µM | [18] 5.31 µM
inactive: [12]
